The values below come from PubChem BioAssay (Tox21).

The source made the active and inactive calls. Calls come from the whole dose curve; as a rule, active = well fitted curve in the direction sought with a large enough effect in the repeat runs; inconclusive = weak or mixed curves; inactive = flat fitted curve, though single readings scatter. Positions of bridges follow the written chain, without caps; N, C: chain ends. Non-standard residues stand in square brackets, D forms with d. Residues, ends and D or L forms follow the SMILES beside them. hArg = N=C(N)NCCCC[C@H](N)C(=O)O; Mpa = O=C(O)CCS
% is set by controls: 0 for no effect and ±100 for the full control effect.

This assay can be described thus: qHTS assay to test for compound auto fluorescence at 590 nm (red) in HepG2 cells (AID 720674). The settings on record: HepG2 autofluorescence, red 540/590 nm, 1 h; series mostly up to 91.3 µM. The source says:
U.S. Tox21 Program National Center for Advancing Translational Sciences [NCATS] NIH Chemical Genomics Center [NCGC] U.S. Environmental Protection Agency [EPA] National Institutes of Environmental Health Sciences [NIEHS] National Toxicology Program [NTP] U.S. Food and Drug Administration [FDA] Tox21 Assay Overview: Compound auto fluorescence often interferes with screening of the compound library against various biological targets and signaling pathways. Some of these compounds may have fluorophoric properties. Such properties may interfere with the assay outputs resulting in false positives and/or negatives. To decrease such complications and ensure the compound activities are relevant in terms of biological response, the Tox21 10K compound library was screened for auto fluorescence. From the fluorophores used as reporter signals in our screening assays, the auto fluorescence equivalencies of compounds against three fluorophores have been evaluated: Triamterene, Fluorescein and Rose Bengal sodium for blue, green and red fluorescence, respectively. The fluorescence intensities were measured using Excitation/Emission wavelengths at 405/460nm, 485/535nm and 540/590nm for blue, green and red labels, respectively. This assay includes the red fluorescence data.
Tox21 Assay Protocol Summary: 2,000 HepG2 cells in 5 uL of culture medium (MEM containing 10% FBS) per well were dispensed into black wall/clear bottom 1536-well plates using a Multidrop Combi Dispenser (ThermoFisher Scientific, Waltham, MA). The assay plates were incubated overnight at 37 C to allow cell attachment to the well bottom, followed by the transfer of 23 nL compound or DMSO vehicle by a pintool work station (Kalypsys , San Diego, CA). After the assay plates were incubated for 1 hr at 37 C and 5% CO2, fluorescence intensities in the assay plates were measured by an Envision (PerkinElmer, Shelton, CT) plate reader using three labels for measuring blue, green and red fluorescence at […] 460, 535 and 590 nm respectively.
In general terms: Quantitative high-throughput screening tests each substance at several concentrations.
For the compound `Cc1ccc(C(C)NC(=O)[C@@H](NC(=O)OC(C)C)C(C)C)cc1` (stereo not given in full), the compound was classed as inactive.

For `OC[C@H]1O[C@@H](O[C@@H]2[C@@H](CO)O[C@](O)(CO)[C@H]2O)[C@H](O)[C@@H](O)[C@H]1O`, the outcome was inactive.

As for `CC12CCC(C1)C(C)(C)C2O` (stereo not given), the compound was called inactive.

Take `NC(=O)[C@@H]1CSSCCC(=O)N[C@@H](CCCCN=C(N)N)C(=O)NCC(=O)N[C@@H](CC(=O)O)C(=O)N[C@@H](Cc2c[nH]c3ccccc23)C(=O)N2CCC[C@H]2C(=O)N1` ([Mpa][hArg]GDWPC-NH2; disulfide 1-7): the compound was called inactive.

As to `CC(C)c1ccc(C=O)cc1`, the compound was called inactive.

Take `CC(C)Cn1cnc2c1c(=O)n(C)c(=O)n2C`: the result was inactive.

Consider `CC(N)CCCC(C)(C)O` (stereo not given), for which the result was inactive.

In the case of `O=C(O)CSCC(=O)NC1CCSC1=O` (stereo not given), the compound was called inactive.

For the compound `Cn1nnc2c(C(N)=O)ncn2c1=O`, the call was inactive.

As for `O=S(=O)(O)c1ccc2c(N=Nc3ccc(S(=O)(=O)O)c4ccccc34)c(O)c(S(=O)(=O)O)cc2c1`, the compound was called inactive.

Regarding `Cc1cc(C)c(C(=O)O)c(C)c1`, the outcome was inactive.

Consider `C=CCCCC`, for which the outcome was inactive.

On to `CC/C=C\CCOC(=O)c1ccccc1O`, for which the call was inactive.

In the case of `CN(C)CCCCl`, the outcome was inactive.

For the compound `N#Cc1cscn1`, the call was inactive.

As for `C=CCOC(=O)CCCCCC`, the compound was classed as inactive.

As to `CC1(C)[C@H]2CC[C@](C)(C2)[C@H]1O`, the compound was called inactive.

As for `CCNC(=O)NCc1cccc(Cl)c1`, the result was inactive.

As to `OC[C@@H](O)C(O)[C@@H](O)CO` (stereo not given in full), the call was inactive.

For `COP(=O)(O)OP(=O)(O)OC`, the compound was called inactive.

As to `CCCCOCC(C)O` (stereo not given), the outcome was inactive.

In the case of `O=C[O][Al]([O]C=O)[O]C=O`, the result was inactive.

As to `COC(=O)CCCCC(=O)O`, the outcome was inactive.

Turning to `CCC[C@@H]1C[C@@H](C(=O)N[C@@H]([C@H]2O[C@H](SC)[C@H](O)[C@@H](O)[C@H]2O)[C@@H](C)O)N(C)C1`, the compound was called inactive.

Consider `C=C(C)c1cccc(C(C)(C)N=C=O)c1`, for which the compound was called inactive.

Turning to `O=C1CCCCO1`, the call was inactive.

As for `c1ccc2c(CC3=NCCN3)cccc2c1`, the compound was called inactive.

On to `CC1=C(C(=O)O)N2C(=O)[C@@H](NC(=O)[C@H](N)C3=CCC=CC3)[C@H]2SC1`, for which the result was inactive.

With `CC(=O)OC1CCCCC1C(C)(C)C` (stereo not given), the result was inactive.

On to `CO[C@@]1(NC(=O)Cc2cccs2)C(=O)N2C(C(=O)O)=C(COC(N)=O)CS[C@@H]21`, for which the call was inactive.

Regarding `CC1=C(C(=O)O)N2C(=O)[C@@H](NC(=O)[C@H](N)c3ccccc3)[C@H]2SC1`, the result was inactive.

Take `CCOCCOCC`: the result was inactive.

For the compound `CCCCOC(=O)[C@H](C)O`, the compound was called inactive.

Turning to `CCCCCCCCCCCCCCCCCCOCCO`, the fluorescence, relative to Rose Bengal was 0.105% [at 18.6 µM] (inactive).

For `O=[N+]([O-])c1c(Cl)cc(Cl)cc1Cl`, the outcome was inactive.

Turning to `CO[Si](CCCn1c(=O)n(CCC[Si](OC)(OC)OC)c(=O)n(CCC[Si](OC)(OC)OC)c1=O)(OC)OC`, the call was inactive.

As for `CC(=O)CC(=O)Nc1ccc(C)cc1C`, the compound was called inactive.

For `CN(C)CCN(C)CCO`, the compound was classed as inactive.

Regarding `C=C(C)C1CC=C(C)C(=O)C1` (stereo not given), the outcome was inactive.

For `CC(C)(CO)C(O)C(=O)NCCCO` (stereo not given), the call was inactive.
